Laboratory results published in PubChem BioAssay (NCATS).
Records with an inconclusive call do not appear. Entries that show only a call come without a potency. The source made the active and inactive calls. The call rests on the fitted dose curve; in most records, active means well fitted inhibition curve with a large enough effect; inconclusive means small, poorly fitted or top-dose-only effect; inactive means flat fitted curve, though single readings scatter.

Experiments:
Assay in all cases: qHTS profiling for inhibitors of Plasmodium falciparum proliferation (AID 504749); further: nearly all actives have a fitted effect of over 60% in size
Conditions in all cases: P. falciparum in erythrocytes, SYBR Green DNA, 72 h; series mostly up to 28.7 µM
CP286 = tested on: CP286
Procedure, shortened: (§1)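 P. falciparum-infected erythrocytes (0.3% parasitemia, 2.5% hematocrit) incubated with compound 72 h at 37 C, 5% CO2. Parasite DNA detected by SYBR Green after lysis, overnight at room temperature; normalised to 0.29 uM artemisinin and DMSO.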

CP291 = tested on: CP291
Procedure, shortened: as §1

CP305 = tested on: CP305
Procedure, shortened: as §1

CP315 = tested on: CP315
Procedure, shortened: as §1

CP325 = tested on: CP325
Procedure, shortened: as §1

CP329 = tested on: CP329
Procedure, shortened: as §1

DFO2036 = tested on: DFO2036
Procedure, shortened: as §1

DIV14 = tested on: DIV14
Procedure, shortened: as §1

Dd2 = tested on: Dd2
Procedure, shortened: as §1

ECU = tested on: ECU
Procedure, shortened: as §1

FAB9 = tested on: FAB9
Procedure, shortened: as §1

HB3 = tested on: HB3
Procedure, shortened: as §1

ICS = tested on: ICS
Procedure, shortened: as §1

JCK = tested on: JCK
Procedure, shortened: as §1

DIV17 = tested on: DIV17
Procedure, shortened: as §1

CP297 = tested on: CP297
Procedure, shortened: as §1

CP335 = tested on: CP335
Procedure, shortened: as §1

DIV30 = tested on: DIV30
Procedure, shortened: as §1

GB4 = tested on: GB4
Procedure, shortened: as §1

N140 = tested on: N140
Procedure, shortened: as §1
Potency means the concentration at half of the fitted maximal effect.

SMILES	Potency (CP286)	Potency (CP291)	Potency (CP305)	Potency (CP315)	Potency (CP325)	Potency (CP329)	Potency (DFO2036)	Potency (DIV14)	Potency (Dd2)	Potency (ECU)	Potency (FAB9)	Potency (HB3)	Potency (ICS)	Potency (JCK)	Potency (DIV17)	Potency (CP297)	Potency (CP335)	Potency (DIV30)	Potency (GB4)	Potency (N140)
NCc1ccccc1Sc1ccccc1CO	inactive	inactive	inactive	inactive	inactive	inactive	inactive	13.5 µM (active)	10 µM (active)	inactive	inactive	inactive	8.91 µM (active)	inactive	–	–	–	–	–	–
CN(C)C(=O)Nc1ccc(Cl)c(Cl)c1	inactive	inactive	–	–	inactive	–	inactive	3.01 µM (active)	–	inactive	inactive	–	–	inactive	4.78 µM (active)	–	–	–	–	–
CCOC(=O)Nc1ccc2c(c1)N(C(=O)CCN1CCOCC1)c1ccccc1S2	inactive	inactive	inactive	–	inactive	inactive	inactive	inactive	inactive	inactive	inactive	inactive	inactive	inactive	–	inactive	inactive	inactive	inactive	inactive
CCOc1ccccc1C(N)=O	inactive	–	inactive	inactive	inactive	inactive	inactive	inactive	inactive	inactive	inactive	inactive	inactive	inactive	inactive	inactive	inactive	inactive	inactive	inactive
CN(CCCN1c2ccccc2CCc2ccccc21)CC(=O)c1ccc(Cl)cc1	7.08 µM (active)	–	inactive	inactive	–	–	–	4.26 µM (active)	7.08 µM (active)	10 µM (active)	inactive	12.6 µM (active)	2 µM (active)	–	4.78 µM (active)	–	13.5 µM (active)	–	–	7.94 µM (active)
NCCNc1cccc2ccccc12	inactive	inactive	inactive	inactive	inactive	inactive	–	–	–	inactive	inactive	inactive	–	inactive	15.1 µM (active)	–	–	inactive	–	inactive
CN1CCN(C2=Nc3cc(F)ccc3Cc3ccccc32)CC1	inactive	inactive	inactive	inactive	inactive	inactive	inactive	–	14.1 µM (active)	inactive	inactive	inactive	–	inactive	–	–	–	inactive	–	–
Oc1ccc(Cl)cc1Cc1cc(Cl)ccc1O	inactive	–	inactive	inactive	–	inactive	inactive	–	inactive	–	inactive	inactive	–	–	–	inactive	inactive	–	–	11.2 µM (active)
CC1(COc2ccc(CC3SC(=O)NC3=O)cc2)CCCCC1 (configuration not stated)	inactive	inactive	inactive	inactive	inactive	inactive	inactive	inactive	inactive	inactive	inactive	inactive	inactive	inactive	–	–	inactive	inactive	inactive	inactive
O=C(Oc1cccc2cccnc12)c1ccccc1	inactive	inactive	inactive	–	–	inactive	inactive	inactive	inactive	inactive	inactive	inactive	–	inactive	inactive	inactive	inactive	inactive	–	inactive
CNCCc1ccccn1	inactive	inactive	inactive	inactive	inactive	inactive	inactive	inactive	inactive	inactive	inactive	inactive	inactive	inactive	inactive	–	inactive	inactive	inactive	inactive
Cc1cc2c(OCC(CNC(C)(C)C)OC(=O)c3ccccc3)cccc2[nH]1 (configuration not stated)	8.91 µM (active)	–	–	inactive	inactive	inactive	–	–	3.98 µM (active)	inactive	inactive	–	8.91 µM (active)	inactive	–	–	–	inactive	10.7 µM (active)	–
CN(C)CCC[C@@]1(c2ccc(F)cc2)OCc2cc(C#N)ccc21	inactive	inactive	inactive	–	inactive	inactive	inactive	inactive	–	inactive	inactive	inactive	inactive	inactive	inactive	–	inactive	inactive	inactive	inactive
O=C1C(CCS(=O)c2ccccc2)C(=O)N(c2ccccc2)N1c1ccccc1 (configuration not stated)	inactive	inactive	inactive	–	inactive	inactive	inactive	inactive	inactive	inactive	inactive	inactive	inactive	inactive	inactive	inactive	inactive	inactive	inactive	inactive
Cc1ccc(O)c([C@H](CCN(C(C)C)C(C)C)c2ccccc2)c1	3.98 µM (active)	9.53 µM (active)	7.57 µM (active)	16.9 µM (active)	10.7 µM (active)	13.5 µM (active)	5.01 µM (active)	1.35 µM (active)	2.51 µM (active)	3.98 µM (active)	8.91 µM (active)	7.94 µM (active)	1 µM (active)	7.94 µM (active)	1.2 µM (active)	–	5.36 µM (active)	6.01 µM (active)	1.51 µM (active)	2 µM (active)
COc1ccc(C(=O)c2ccccc2)c(O)c1	inactive	inactive	–	inactive	inactive	inactive	inactive	–	–	–	inactive	10 µM (active)	2.82 µM (active)	inactive	–	inactive	–	–	–	–
C#C[C@]1(O)CC[C@H]2[C@@H]3CCC4=Cc5oncc5C[C@]4(C)[C@H]3CC[C@@]21C	inactive	inactive	inactive	inactive	inactive	inactive	inactive	inactive	inactive	inactive	inactive	inactive	inactive	inactive	inactive	–	inactive	inactive	inactive	inactive
O=C(Nc1cccc(C2=NCCN2)c1)Nc1cccc(C2=NCCN2)c1	2 µM (active)	15.1 µM (active)	7.57 µM (active)	16.9 µM (active)	–	13.5 µM (active)	1.78 µM (active)	3.01 µM (active)	0.891 µM (active)	3.16 µM (active)	–	10 µM (active)	2.24 µM (active)	5.01 µM (active)	4.26 µM (active)	13.5 µM (active)	12 µM (active)	13.5 µM (active)	3.79 µM (active)	4.47 µM (active)
C/C=C/C=N/NC(=O)c1ccncc1	inactive	inactive	inactive	inactive	inactive	inactive	inactive	inactive	inactive	inactive	inactive	inactive	inactive	inactive	inactive	–	inactive	inactive	inactive	inactive
CC(=O)O[C@]1(C(C)=O)CC[C@H]2[C@@H]3C=C(Cl)C4=CC(=O)CC[C@]4(C)[C@H]3CC[C@@]21C	10 µM (active)	15.1 µM (active)	13.5 µM (active)	–	15.1 µM (active)	–	–	–	–	–	inactive	–	10 µM (active)	inactive	–	9.53 µM (active)	–	–	–	–

SMILES	Potency (CP286)	Potency (CP291)	Potency (CP305)	Potency (CP315)	Potency (CP325)	Potency (CP329)	Potency (DFO2036)	Potency (DIV14)	Potency (Dd2)	Potency (ECU)	Potency (FAB9)	Potency (HB3)	Potency (ICS)	Potency (JCK)	Potency (DIV17)	Potency (CP297)	Potency (CP335)	Potency (DIV30)	Potency (GB4)	Potency (N140)
O=C1C(=O)c2ccccc2C(O)=C1C1CCC(c2ccc(Cl)cc2)CC1 (configuration not stated)	0.0011 µM (active)	0.0064 µM (active)	0.0051 µM (active)	0.0057 µM (active)	0.0064 µM (active)	–	0.0032 µM (active)	0.0064 µM (active)	0.0035 µM (active)	0.0032 µM (active)	0.0032 µM (active)	0.0028 µM (active)	0.002 µM (active)	0.0056 µM (active)	0.0091 µM (active)	–	0.0032 µM (active)	0.0051 µM (active)	0.0041 µM (active)	0.005 µM (active)
CC(=O)N[C@@H](CCC(=O)O)C(=O)O	inactive	–	inactive	inactive	inactive	inactive	inactive	inactive	inactive	inactive	inactive	inactive	inactive	inactive	inactive	inactive	inactive	inactive	–	inactive
NC(N)=NCc1cccc(I)c1	inactive	inactive	inactive	inactive	inactive	inactive	inactive	inactive	inactive	inactive	inactive	inactive	–	inactive	inactive	–	–	inactive	inactive	inactive
CCCCNc1ccc(C(=O)OCCOCCOCCOCCOCCOCCOCCOCCOCCOC)cc1	inactive	inactive	inactive	–	inactive	inactive	inactive	–	inactive	inactive	inactive	inactive	inactive	inactive	inactive	inactive	inactive	inactive	inactive	inactive
COc1ccc(CCN(C)CCCN2CCc3cc(OC)c(OC)cc3CC2=O)cc1OC	inactive	inactive	inactive	inactive	inactive	inactive	inactive	inactive	–	inactive	inactive	inactive	–	inactive	inactive	–	inactive	inactive	inactive	inactive
CCN(CC)CCNC(=O)c1cc(Br)c(N)cc1OC	inactive	inactive	inactive	inactive	inactive	inactive	inactive	inactive	inactive	inactive	inactive	inactive	inactive	inactive	inactive	–	inactive	inactive	inactive	inactive
CC(C)NCC(O)c1ccc2ccccc2c1 (configuration not stated)	11.2 µM (active)	–	–	–	–	inactive	–	6.75 µM (active)	7.08 µM (active)	3.98 µM (active)	–	12.6 µM (active)	2 µM (active)	–	6.75 µM (active)	–	12 µM (active)	12 µM (active)	6.75 µM (active)	4.47 µM (active)
Cc1cc(CC(=O)O)c(C)n1-c1ccc(Cl)cc1	inactive	inactive	inactive	inactive	inactive	inactive	inactive	–	–	–	inactive	inactive	8.91 µM (active)	inactive	16.9 µM (active)	–	–	–	–	–
CCN(CC)CCOc1ccc2c(c1)C(=O)c1cc(OCCN(CC)CC)ccc1-2	10 µM (active)	–	–	inactive	–	–	–	13.5 µM (active)	12.6 µM (active)	8.91 µM (active)	–	11.2 µM (active)	–	–	9.53 µM (active)	–	–	–	12 µM (active)	–
CC(C)(C)NC[C@H](O)COc1cccc2c1CCCC2=O	inactive	inactive	inactive	–	inactive	inactive	inactive	–	inactive	inactive	inactive	inactive	inactive	inactive	inactive	inactive	inactive	inactive	–	inactive
CCCCCCCCNC(C)C(O)c1ccc(SC(C)C)cc1 (configuration not stated)	1 µM (active)	1.9 µM (active)	2.69 µM (active)	3.01 µM (active)	3.01 µM (active)	3.01 µM (active)	–	0.675 µM (active)	0.447 µM (active)	0.355 µM (active)	1.41 µM (active)	0.891 µM (active)	0.0891 µM (active)	3.16 µM (active)	0.757 µM (active)	–	0.601 µM (active)	0.675 µM (active)	0.536 µM (active)	–
NC(=O)C1(N2CCCCC2)CCN(CCCC(=O)c2ccc(F)cc2)CC1	inactive	–	–	inactive	inactive	inactive	inactive	–	–	inactive	inactive	inactive	inactive	inactive	–	–	–	inactive	–	inactive
CCCN(CCc1cccs1)[C@H]1CCc2c(O)cccc2C1	10 µM (active)	10.7 µM (active)	13.5 µM (active)	–	12 µM (active)	–	10 µM (active)	4.26 µM (active)	2.51 µM (active)	2.82 µM (active)	–	10 µM (active)	0.794 µM (active)	–	3.01 µM (active)	6.75 µM (active)	8.49 µM (active)	5.36 µM (active)	1.69 µM (active)	3.16 µM (active)
Cc1cc(-c2ccccc2)nnc1NCCN1CCOCC1	inactive	–	inactive	inactive	–	inactive	inactive	–	–	–	inactive	inactive	–	inactive	8.49 µM (active)	inactive	inactive	–	inactive	inactive
CCOCCn1c(N2CCCN(C)CC2)nc2ccccc21	inactive	inactive	–	inactive	inactive	inactive	–	7.57 µM (active)	–	inactive	inactive	inactive	–	inactive	7.57 µM (active)	–	–	–	–	inactive
COc1cc(O)c(C(=O)c2ccccc2)cc1S(=O)(=O)O	inactive	inactive	–	inactive	inactive	inactive	inactive	–	inactive	–	inactive	–	3.55 µM (active)	inactive	–	inactive	–	inactive	–	–
Cc1ccc(S(=O)(=O)NC(=O)NC2CCCC2)cc1	inactive	inactive	inactive	inactive	inactive	inactive	inactive	inactive	inactive	inactive	inactive	inactive	inactive	inactive	inactive	–	inactive	inactive	inactive	inactive
CCCCCCCCCCCCCC(=O)OC(C)C	inactive	inactive	inactive	inactive	inactive	inactive	inactive	inactive	inactive	inactive	inactive	inactive	inactive	inactive	inactive	–	inactive	–	inactive	inactive
CC(C)Cc1ccc(CC(=O)O)cc1	inactive	inactive	inactive	–	inactive	inactive	inactive	inactive	inactive	inactive	inactive	inactive	inactive	inactive	inactive	inactive	inactive	inactive	inactive	inactive
